Screens from PubChem.
Dicer inh – inhibitors of Dicer pre-microRNA processing, primary screen, biochemical, cat-ELCCA, chemiluminescence | AID 1347074, 2019 | Endoribonuclease Dicer (Homo sapiens), Q9UPY3 | 47,000 compounds, 6% hits | cat-ELCCA pre-miR-21 Dicer processing; active compounds read high | z-score at 25 µM; in the data active = z-score above about 3, passing the limit was not always enough;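 note: plate controls were vehicle for no effect and no enzyme for full effect; higher signal means more uncleaved substrate so more Dicer inhibition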
Target sequence (Q9UPY3 whole entry, looked up): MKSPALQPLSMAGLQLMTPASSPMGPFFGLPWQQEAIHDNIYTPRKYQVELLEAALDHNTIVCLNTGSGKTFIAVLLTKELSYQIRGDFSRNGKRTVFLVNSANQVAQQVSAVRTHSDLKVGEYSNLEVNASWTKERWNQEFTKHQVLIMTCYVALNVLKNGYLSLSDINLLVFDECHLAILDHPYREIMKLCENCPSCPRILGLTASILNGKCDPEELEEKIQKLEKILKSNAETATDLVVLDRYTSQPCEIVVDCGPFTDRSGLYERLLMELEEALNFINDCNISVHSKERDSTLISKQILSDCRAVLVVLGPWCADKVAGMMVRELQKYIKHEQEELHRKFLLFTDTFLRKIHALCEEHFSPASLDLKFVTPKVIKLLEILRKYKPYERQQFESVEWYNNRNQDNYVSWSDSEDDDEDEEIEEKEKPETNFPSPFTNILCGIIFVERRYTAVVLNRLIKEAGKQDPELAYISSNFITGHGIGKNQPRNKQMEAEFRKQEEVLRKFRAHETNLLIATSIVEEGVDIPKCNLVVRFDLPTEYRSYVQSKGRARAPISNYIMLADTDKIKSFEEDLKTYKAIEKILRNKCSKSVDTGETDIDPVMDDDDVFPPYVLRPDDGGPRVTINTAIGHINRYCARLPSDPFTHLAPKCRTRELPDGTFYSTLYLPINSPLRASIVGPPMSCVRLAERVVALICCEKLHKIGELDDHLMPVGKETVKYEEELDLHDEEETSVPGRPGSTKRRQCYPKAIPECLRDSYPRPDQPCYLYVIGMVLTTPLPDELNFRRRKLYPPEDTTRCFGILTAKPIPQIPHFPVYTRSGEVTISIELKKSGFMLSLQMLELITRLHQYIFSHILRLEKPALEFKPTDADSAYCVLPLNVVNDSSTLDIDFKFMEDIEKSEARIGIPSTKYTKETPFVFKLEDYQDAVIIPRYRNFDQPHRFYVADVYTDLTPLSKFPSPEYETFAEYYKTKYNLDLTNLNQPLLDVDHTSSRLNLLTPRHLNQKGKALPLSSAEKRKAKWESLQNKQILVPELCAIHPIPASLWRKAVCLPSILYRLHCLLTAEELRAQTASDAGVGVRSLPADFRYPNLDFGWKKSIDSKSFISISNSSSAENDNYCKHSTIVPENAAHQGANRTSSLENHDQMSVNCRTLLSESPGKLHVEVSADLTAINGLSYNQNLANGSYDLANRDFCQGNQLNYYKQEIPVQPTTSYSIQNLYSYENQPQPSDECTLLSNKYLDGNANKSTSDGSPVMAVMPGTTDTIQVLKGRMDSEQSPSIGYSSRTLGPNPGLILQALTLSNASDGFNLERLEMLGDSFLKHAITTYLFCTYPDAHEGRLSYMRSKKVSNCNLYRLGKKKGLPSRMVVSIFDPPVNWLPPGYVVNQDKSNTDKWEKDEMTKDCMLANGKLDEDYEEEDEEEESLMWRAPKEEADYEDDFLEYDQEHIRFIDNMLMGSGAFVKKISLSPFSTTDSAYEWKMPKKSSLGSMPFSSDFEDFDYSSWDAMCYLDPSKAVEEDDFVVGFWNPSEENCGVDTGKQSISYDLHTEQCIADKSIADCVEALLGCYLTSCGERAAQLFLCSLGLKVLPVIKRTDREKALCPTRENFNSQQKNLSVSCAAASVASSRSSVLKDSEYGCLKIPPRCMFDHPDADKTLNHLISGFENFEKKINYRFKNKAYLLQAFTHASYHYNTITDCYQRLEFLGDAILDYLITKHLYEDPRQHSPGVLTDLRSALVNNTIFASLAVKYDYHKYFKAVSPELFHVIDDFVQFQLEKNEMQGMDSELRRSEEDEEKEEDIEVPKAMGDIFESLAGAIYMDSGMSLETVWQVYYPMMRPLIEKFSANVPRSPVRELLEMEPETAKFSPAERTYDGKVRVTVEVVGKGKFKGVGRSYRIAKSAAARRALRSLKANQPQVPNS
An asterisk follows results filed as active. This excerpt belongs to a sample that is enriched for hits.

SMILES	Dicer inh
O=C(CSC1=NCCCC1)c1cccc([N+](=O)[O-])c1	-1.2
CC(=O)c1c(C)[nH]c(-c2ccc(Cl)cc2Cl)nc1=S	-0.23
Cc1cc(NC(=O)CCSc2nc(-c3ccco3)cc(C(F)(F)F)n2)n(-c2ccccc2)n1	1.2
CC(CNc1ccc(C(F)(F)F)cc1[N+](=O)[O-])OC(=O)c1cc2ccccc2oc1=O (stereo not given)	0.24
Cc1c(C(=O)O/N=C(\N)c2ccc(C(C)(C)C)cc2)sc2cc(C(C)(C)C)sc12	-0.55
CCOC(=O)CSC1=C(C#N)C(c2ccco2)C(C(=O)Nc2ccccc2)=C(C)N1 (stereo not given)	-0.47
Cc1ccc(OC(C)CC(=O)O)c([N+](=O)[O-])c1 (stereo not given)	3.1*
CC(OC(=O)c1cccc(N2C(=O)C3CC=CC(C)C3C2=O)c1)C(=O)c1ccccc1 (stereo not given)	0.91
N#C/C(=C\c1c(Cl)cccc1Cl)S(=O)(=O)c1cccs1	-0.95
CSc1nn(-c2ccccc2)cc1C(N)=S	-0.12
CC1(C)CC(=O)C2=C(C1)N1C(=C(C#N)C2c2ccc3c(c2)OCO3)N=C(N)c2ccccc21 (stereo not given)	0.12
O=C(Nc1ccc2c(c1)CCO2)Nc1ccc2c(c1)CCO2	1.1
O=C(CSC1=NCCS1)Nc1nc2ccccc2s1	-0.6
Cc1cc(Cl)ccc1Oc1ncccc1N	-2.9
Cc1ccc(CNS(=O)(=O)c2ccccc2)n1C	-1
FC(F)(F)/C(=N\Sc1c(-c2ccccc2)nc2ccccn12)c1ccccc1	-1.5
CC(Oc1ccccc1-c1ccccc1)c1n[nH]c(=S)n1-c1ccccc1 (stereo not given)	3.3*
Clc1ccc(-c2nc3ccccc3[nH]2)cc1	-1.5
COc1nc(NCC(C)C)nc(Oc2ccc(=O)[nH]n2)n1	-0.42
O=C1ON=C(c2ccccc2)/C1=C1\SC(C(=O)c2ccccc2)=NN1c1ccccc1	3.5*
CC1c2ccsc2CCN1S(=O)(=O)c1ccccc1 (stereo not given)	3*
Oc1ccccc1C1CCCCC1c1ccccc1 (stereo not given)	4.7*
C=C(C)CSc1nnc2c3sc4nc(N5CCOCC5)c5c(c4c3ncn12)CC(C)(C)OC5	3.2*
CSc1sc(C(=O)Nc2ccccc2Cl)cc1-c1nc(-c2ccc(Cl)cc2)cs1	1.1
CC(C)CCSc1nnc2[nH]c(=O)cc(N)n12	3.4*
SMILES	Dicer inh
CC1=CC(C)C2(CO)COC(c3cccnc3)C1C2C (stereo not given)	0.1
CCCC12CN3CC(CCC)(CN(C1)C3c1ccc(O)cc1)C2=O (stereo not given)	2.9
O=C(CSc1ccc(Cl)cc1[N+](=O)[O-])Nc1ccc(F)cc1F	-1.6
COC(=O)c1ccc(CNC(C)(C)C)o1	1.8
CN(C)c1ccc(-c2nc3n(n2)C(c2cccnc2)C2=C(CC(C)(C)CC2=O)N3)cc1 (stereo not given)	1.6
CCC(C)OC(=O)C(C)Oc1ccc2c(=O)c(Oc3cccc(C)c3)coc2c1 (stereo not given)	-1.1
CCOC(=O)c1c(NC(=O)C(=O)c2c[nH]c3ccccc23)sc2c1CCCC2	0.62
CCC(=O)Nc1sc2c(c1C(=O)Nc1ccc(Cl)cc1)CCC2	0.55
CC1(C)CC(=O)c2c(oc3ccc(NS(=O)(=O)c4ccc(Cl)cc4)cc23)C1	2
CCCCn1c2ccccc2c2nc3cc(OC)c(OC)cc3nc21	1
CSc1sc(-c2ccnc(SCCS(=O)(=O)c3ccc(C(F)(F)F)cn3)n2)c(-c2ccccc2)c1C#N	-0.32
Cc1c(S(=O)(=O)Nc2ccc(C#N)cc2)sc2ccc(Cl)cc12	0.41
O=C(Nc1ccc(N2CCOCC2)cc1)c1ncn[nH]1	2
Fc1ccccc1CSc1nnc([C@@H]2CCCN2)o1	0.39
O=C(c1ccco1)c1coc2ccc(O)cc12	5.5*
COc1cccc(C(Nc2cc(C)ccn2)c2ccc3ccc(C)nc3c2O)c1 (stereo not given)	6.8*
CC(=O)OC[C@H]1O[C@@H](Oc2ccccc2)[C@H](OC(C)=O)[C@@H](OC(C)=O)[C@H]1OC(C)=O	0.74
CSc1nnc2c(n1)OC(c1ccc(O)c(O)c1)Nc1ccccc1-2 (stereo not given)	4.4*
c1csc(-c2noc(CSc3nc4ccccc4[nH]3)n2)c1	0.78
CCCN(CCC)C(=S)NC(=O)c1cccc([N+](=O)[O-])c1	1.9
O=S(Cc1c(Cl)cccc1Cl)c1ccc(C(F)(F)F)cn1 (stereo not given)	-1.2
CCSc1nc2c(c(=O)n(C)c(=O)n2C)n1Cc1ccccc1C	-0.76
COC(=O)c1ccc(C(=O)OC)c(NC(=O)C2CC3CCC2C3)c1 (stereo not given)	4.3*
COc1cccc(C2C(C(=O)OC(C)C)=C(C)NC3=C2C(=O)CC(C)(C)C3)c1OC (stereo not given)	0.09
N/C(=N\N=C\c1cccs1)SCc1ccccc1	2.9
CCOCCCNC(=O)Cn1cnc2c1c(=O)n(C)c(=O)n2C	1.3
